# Results taken from PubChem BioAssay (Tox21).
# Records with an inconclusive call do not appear. A call without a number means that no potency is given here. Unmarked numbers belong to inactive results. Active and inactive are the calls of the source. Unless noted, the call rests on the fitted dose curve; in most records, active means well fitted curve in the direction sought with a large enough effect in the repeat runs; inconclusive means weak or mixed curves; inactive means no such curve, though single readings can be large; an effect the other way counts as inactive or inconclusive.
# Legend:
# [1] = qHTS assay to identify small molecule agonists of the RXR signaling pathway - cell viability counter screen (AID 1159529); further: nearly all actives have a fitted effect of over 50% in size; further: potency means the concentration at half of the fitted maximal effect; on activity change, negative = cytotoxicity: series mostly up to about 77 µM
# In short: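 Luminescence from CellTiter-Glo (30 min, RT) measured viability in the same wells as the beta-lactamase reporter readout. Cells: GeneBLAzer RXR-alpha HEK 293T, 2% charcoal-stripped FBS. Compound exposure 16 hr, 37 C.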
# [2] = qHTS assay to identify small molecule antagonists of the retinoid acid receptor (RAR) signaling pathway - cell viability counter screen (AID 1159551); further: nearly all actives have a fitted effect of over 35% in size; further: potency means the concentration at half of the fitted maximal effect
# In short: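 Cytotoxicity counter screen in C3RL4 cells: 6 h compound exposure with 1 uM retinol (final), viability from cellular ATP by luminescence.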
# [3] = qHTS assay to identify small molecule antagonists of the retinoic acid receptor (RAR) signaling pathway (AID 1159552; further: nearly all actives have a fitted effect of over 50% in size; further: potency means the concentration at half of the fitted maximal effect)
# In short: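 Luminescence from a RARE luciferase reporter in C3RL4 cells served as read-out. Cells received compounds together with 1 uM final retinol and incubated 6 hr at 37 C before detection reagent was added for 30 min at room temperature.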
# [4] = qHTS assay to identify small molecule agonists of the retinoic acid receptor (RAR) signaling pathway (AID 1159553); further: potency means the concentration at half of the fitted maximal effect
# In short: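 Agonist activity was scored in C3RL4 cells bearing a retinoic acid response element luciferase construct. Cells were treated with compounds for 6 hr at 37 C, and luciferase signal was measured as luminescence.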
# [5] = qHTS assay to identify small molecule antagonists of the estrogen related receptor (ERR) signaling pathway from Tox21 library - cell viability counter screen (AID 1224834); further: nearly all actives have a fitted effect of over 30% in size; further: potency means the concentration at half of the fitted maximal effect
# In short: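 Cytotoxicity of test substances is gauged in the same ERR cells used for the antagonist screen, after 17.5 h of compound treatment at 37 C, by CellTiter-Fluor fluorescence measured after 30 min.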
# [6] = target: Luciferin 4-monooxygenase (Photinus pyralis) (UniProt P08659); assay: qHTS assay to identify small molecule inhibitors of firefly luciferase (AID 1224835); further: nearly all actives have a fitted effect of over 25% in size; further: potency means the concentration at half of the fitted maximal effect
# Luciferin 4-monooxygenase (Photinus pyralis), sequence (P08659 whole entry, looked up): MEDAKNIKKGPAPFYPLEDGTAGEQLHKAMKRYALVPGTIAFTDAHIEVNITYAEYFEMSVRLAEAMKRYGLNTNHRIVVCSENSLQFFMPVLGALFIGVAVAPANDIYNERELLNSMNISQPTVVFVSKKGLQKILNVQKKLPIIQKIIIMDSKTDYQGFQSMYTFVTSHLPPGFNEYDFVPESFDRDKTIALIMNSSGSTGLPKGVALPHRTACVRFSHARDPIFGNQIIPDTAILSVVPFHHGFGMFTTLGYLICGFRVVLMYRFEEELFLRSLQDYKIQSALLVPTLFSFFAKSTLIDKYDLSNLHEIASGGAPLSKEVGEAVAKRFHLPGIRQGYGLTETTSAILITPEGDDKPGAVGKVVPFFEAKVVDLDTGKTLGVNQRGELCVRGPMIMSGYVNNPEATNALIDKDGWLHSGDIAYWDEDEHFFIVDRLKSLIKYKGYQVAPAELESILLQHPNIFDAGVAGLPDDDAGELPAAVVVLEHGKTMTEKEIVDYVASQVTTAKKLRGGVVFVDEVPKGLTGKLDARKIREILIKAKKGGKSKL
# In short: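 Inhibition of purified Photinus luciferase is measured by luminescence. Substrate levels (D-luciferin, ATP) sit at their KM values. Each compound is tested in a concentration series.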
# [7] = qHTS assay to identify small molecule agonists of the constitutive androstane receptor (CAR) signaling pathway - cell viability counter screen (AID 1224836); further: nearly all actives have a fitted effect of over 45% in size; further: potency means the concentration at half of the fitted maximal effect; on viability change, negative = cytotoxic: series mostly up to about 92 µM
# In short: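 Viability read-out: CellTiter-Fluor fluorescence after 23 h compound exposure at 37 C/5% CO2 in double-stable HepG2-CYP2B6-hCAR cells, with PK11195 present at 0.75 uM final; compounds tested in 15-point titration.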
# [8] = qHTS assay to identify small molecule antagonists of the constitutive androstane receptor (CAR) signaling pathway - cell viability counter screen (AID 1224837); further: nearly all actives have a fitted effect of over 45% in size; further: potency means the concentration at half of the fitted maximal effect; on activity change, negative = cytotoxicity: series mostly up to about 92 µM
# In short: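 Multiplexed cytotoxicity read-out for the CAR antagonist screen: double-stable HepG2-CYP2B6-hCAR cells co-treated with 50 nM CITCO (final) and compound over 15 concentrations, incubated 23 hr, then assessed by CellTiter-Fluor fluorescence.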
# [9] = target: Nuclear receptor subfamily 1 group I member 3 (Homo sapiens) (UniProt Q14994); assay: qHTS assay to identify small molecule antagonists of the constitutive androstane receptor (CAR) signaling pathway (AID 1224838); further: nearly all actives have a fitted effect of over 40% in size; further: potency means the concentration at half of the fitted maximal effect
# Nuclear receptor subfamily 1 group I member 3 (Homo sapiens), sequence (Q14994 whole entry, looked up): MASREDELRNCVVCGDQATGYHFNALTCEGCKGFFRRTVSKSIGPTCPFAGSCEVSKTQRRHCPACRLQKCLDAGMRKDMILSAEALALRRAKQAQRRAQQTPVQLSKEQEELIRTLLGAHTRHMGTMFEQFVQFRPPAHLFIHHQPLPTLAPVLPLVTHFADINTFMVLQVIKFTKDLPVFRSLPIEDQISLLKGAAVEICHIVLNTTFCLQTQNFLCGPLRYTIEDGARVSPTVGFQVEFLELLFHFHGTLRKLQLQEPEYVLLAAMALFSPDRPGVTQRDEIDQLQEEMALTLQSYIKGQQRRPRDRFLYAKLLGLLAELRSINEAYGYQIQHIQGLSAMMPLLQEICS
# In short: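 Compounds were titrated across 15 concentrations onto HepG2 cells double-stably expressing hCAR and a CYP2B6-2.2kb reporter, together with 50 nM CITCO (final). After 24 h at 37 C, luciferase activity was measured by luminescence.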
# [10] = target: Nuclear receptor subfamily 1 group I member 3 (Homo sapiens) (UniProt Q14994); assay: qHTS assay to identify small molecule agonists of the constitutive androstane receptor (CAR) signaling pathway (AID 1224839);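 further: HepG2 cells stably carrying human CAR and a CYP2B6 luciferase reporter; series mostly up to about 92 µM; nearly all actives have a fitted effect of over 15% in size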
# In short: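 Luminescence read-out (ONE-Glo, 30 min, room temperature) from double-stable HepG2-CYP2B6-hCAR cells exposed 24 h to 15-point compound series in presence of 0.75 uM PK11195 final.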
# [11] = qHTS assay to identify small molecule antagonists of the estrogen related receptor signaling pathway with the pleiotropic PPARgamma coactivator (PGC) from Tox21 10K library - cell viability counter screen (AID 1224840; active means well fitted cell-killing curve with a large enough effect in the repeat runs, not every such curve was filed as active; further: nearly all actives have a fitted effect of over 40% in size; further: potency means the concentration at half of the fitted maximal effect)
# In short: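 Step one, plate 2,000 PGC/ERR cells per well; step two, incubate 6 h at 37 C/5% CO2; step three, pin-transfer compounds; step four, incubate 17.5 h; step five, add CellTiter-Fluor and read fluorescence after 30 min.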
# [12] = target: Retinoic acid receptor RXR-alpha (Homo sapiens) (UniProt P19793); assay: qHTS assay to identify small molecule agonists of the RXR signaling pathway (AID 1159527; calls by dose curve; further: nearly all actives have a fitted effect of over 35% in size)
# Retinoic acid receptor RXR-alpha (Homo sapiens), sequence (P19793 whole entry, looked up): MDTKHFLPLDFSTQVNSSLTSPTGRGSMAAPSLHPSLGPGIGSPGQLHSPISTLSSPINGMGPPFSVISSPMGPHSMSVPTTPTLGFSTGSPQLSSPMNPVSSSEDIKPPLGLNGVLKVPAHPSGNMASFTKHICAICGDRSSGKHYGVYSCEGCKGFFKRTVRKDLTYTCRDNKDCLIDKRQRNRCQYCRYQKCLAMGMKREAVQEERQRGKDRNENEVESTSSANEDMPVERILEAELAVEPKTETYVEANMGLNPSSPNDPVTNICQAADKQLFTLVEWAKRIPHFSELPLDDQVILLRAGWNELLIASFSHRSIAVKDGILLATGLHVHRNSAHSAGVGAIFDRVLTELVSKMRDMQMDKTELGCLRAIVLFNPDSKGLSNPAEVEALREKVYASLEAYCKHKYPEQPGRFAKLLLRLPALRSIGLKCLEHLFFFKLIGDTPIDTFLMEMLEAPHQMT
# In short: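 Agonist mode; 9-cis retinoic acid positive control. HEK 293T UAS-bla reporter cells, 2% charcoal-stripped FBS, 16 hr compound exposure at 37 C/5% CO2. LiveBLAzer B/G FRET substrate 2 hr RT; ex 405, em 460/530 nm.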
# [13] = qHTS assay to identify small molecule antagonists of the estrogen related receptor signaling pathway with the pleiotropic PPARgamma coactivator (PGC) from Tox21 10K library (AID 1224841; call rule not given here; further: actives are mostly falling curves and most rising ones were filed inactive; nearly all actives have a fitted effect of over 50% in size; further: potency means the concentration at half of the fitted maximal effect; on activity, negative = inhibition: series mostly up to about 92 µM)
# In short: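 Antagonism in this quantitative HTS is taken from loss of luciferase signal in PGC/ERR cells. Cells (2,000/well) are treated with compounds in DMSO after a 6 h settling period and read by One-Glo luminescence after 18 h.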
# [14] = qHTS assay to identify small molecule agonists of the estrogen related receptor signaling pathway with the pleiotropic PPARgamma coactivator (PGC) from Tox21 10K library (AID 1224842); further: nearly all actives have a fitted effect of over 15% in size
# In short: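 Luminescence from One-Glo (30 min, room temperature) measured after PGC/ERR cells had 18 h at 37 C with pinned compound (23 nL in DMSO). Cells had been seeded at 2,000 per well and pre-incubated 6 h.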
smiles,measurement,setting,value
CC(C)c1ccc(C(=O)N=C(N)N)cc1S(C)(=O)=O,Potency,[1],inactive
same,Potency,[2],inactive
same,Potency,[3],inactive
same,Potency,[4],inactive
same,Potency,[5],inactive
same,Potency,[6],inactive
same,Potency,[7],inactive
same,Potency,[8],inactive
same,Potency,[9],inactive
same,Potency,[10],inactive
same,Potency,[11],inactive
CCCC(=O)OC(=O)CCC,Potency,[1],inactive
same,Potency,[2],inactive
same,Potency,[3],inactive
same,Potency,[4],inactive
same,Potency,[5],inactive
same,Potency,[6],inactive
same,Potency,[7],inactive
same,Potency,[8],inactive
same,Potency,[10],inactive
same,Potency,[11],inactive
CCN(CC)c1ccc(C(=C2C=CC(=[N+](CC)CC)C=C2)c2ccc(S(=O)(=O)O)cc2S(=O)(=O)[O-])cc1,Potency,[12],inactive
same,Potency,[2],15.4 µM (active)
same,Potency,[3],24.3 µM (active)
same,Potency,[5],21.7 µM (active)
same,Potency,[7],24.3 µM (active)
same,Potency,[8],27.3 µM (active)
same,Potency,[11],27.3 µM (active)
same,Potency,[13],8.63 µM (active)
same,Potency,[14],inactive
CC1=CC[C@@H]2C[C@H]1C2(C)C,"activity change, negative = cytotoxicity",[1],-11.8% [at 15.8 µM]
same,"activity change, negative = cytotoxicity",[2],-0.147% [at 19 µM]
same,"activity, negative = inhibition",[3],70.7% [at 19 µM]
same,"viability change, negative = cytotoxic",[5],2.93% [at 19 µM]
same,"viability change, negative = cytotoxic",[7],1.82% [at 19 µM]
same,"activity change, negative = cytotoxicity",[8],-2.4% [at 19 µM]
same,"viability change, negative = cytotoxic",[11],-1.25% [at 19 µM]
CN1CCCN(C(c2ccccc2)c2ccc(Cl)cc2)CC1 (configuration not stated),Potency,[1],7.56 µM (active)
same,Potency,[2],inactive
same,Potency,[3],23.7 µM (active)
same,Potency,[5],29.8 µM (active)
same,Potency,[7],26.6 µM (active)
same,Potency,[8],29.8 µM (active)
same,Potency,[10],inactive
same,Potency,[11],26.6 µM (active)
same,Potency,[13],inactive
same,Potency,[14],inactive
CCCCOC(=O)CCCCC(=O)OCCCC,Potency,[1],inactive
same,Potency,[2],inactive
same,Potency,[3],inactive
same,Potency,[5],inactive
same,Potency,[6],inactive
same,Potency,[7],inactive
same,Potency,[8],inactive
same,Potency,[11],inactive
same,Potency,[13],inactive
same,Potency,[14],inactive
SCCc1cnccn1,Potency,[12],inactive
same,Potency,[2],inactive
same,Potency,[5],inactive
same,Potency,[7],inactive
same,Potency,[8],inactive
same,Potency,[10],inactive
same,Potency,[11],inactive
same,Potency,[13],inactive
same,Potency,[14],inactive
CCCCCCCCCCCSCC(=O)O,Potency,[1],19.5 µM (active)
same,Potency,[2],inactive
same,Potency,[3],inactive
same,Potency,[4],inactive
same,Potency,[5],inactive
same,Potency,[7],inactive
same,Potency,[8],inactive
same,Potency,[10],inactive
same,Potency,[11],inactive
same,Potency,[13],inactive
same,Potency,[14],inactive
CC1CCc2nccnc21 (configuration not stated),Potency,[1],inactive
same,Potency,[2],inactive
same,Potency,[3],inactive
same,Potency,[4],inactive
same,Potency,[5],inactive
same,Potency,[7],inactive
same,Potency,[8],inactive
same,Potency,[9],inactive
same,Potency,[10],inactive
same,Potency,[11],inactive
same,Potency,[13],inactive
same,Potency,[14],inactive
CCOC(=O)C(C)O (configuration not stated),Potency,[1],inactive
same,Potency,[2],inactive
same,Potency,[3],inactive
same,Potency,[5],inactive
same,Potency,[6],inactive
same,Potency,[7],inactive
same,Potency,[8],inactive
same,Potency,[9],inactive
same,Potency,[10],inactive
same,Potency,[11],inactive
CC(C)CC(O)CC(C)C,Potency,[12],inactive
same,Potency,[2],inactive
same,Potency,[3],inactive
same,Potency,[5],inactive
same,Potency,[7],inactive
same,Potency,[8],inactive
same,Potency,[9],inactive
same,Potency,[10],inactive
same,Potency,[11],inactive
same,Potency,[13],inactive
same,Potency,[14],inactive
CCN(Cc1cccc(S(=O)(=O)O)c1)c1ccc(C(=C2C=CC(=[N+](CC)Cc3cccc(S(=O)(=O)O)c3)C=C2)c2ccc(O)cc2S(=O)(=O)[O-])cc1,Potency,[12],inactive
same,Potency,[2],14.8 µM (active)
same,Potency,[3],9.32 µM (active)
same,Potency,[5],16.6 µM (active)
same,Potency,[7],16.6 µM (active)
same,Potency,[9],11.7 µM (active)
same,Potency,[10],inactive
same,Potency,[11],33.1 µM (active)
same,Potency,[13],16.6 µM (active)
same,Potency,[14],inactive
CC(=O)OCC(C)C,Potency,[1],inactive
same,Potency,[2],inactive
same,Potency,[3],inactive
same,Potency,[5],inactive
same,Potency,[6],inactive
same,Potency,[7],inactive
same,Potency,[8],inactive
same,Potency,[9],inactive
same,Potency,[10],inactive
same,Potency,[11],inactive
O=C(O)CCC(=O)c1ccc(-c2ccccc2)cc1,Potency,[1],inactive
same,Potency,[2],inactive
same,Potency,[3],inactive
same,Potency,[4],11.9 µM (active)
same,Potency,[5],inactive
same,Potency,[7],inactive
same,Potency,[8],inactive
same,Potency,[10],inactive
same,Potency,[11],inactive
CCN(CC)C(=O)/C(C#N)=C/c1cc(O)c(O)c([N+](=O)[O-])c1,Potency,[1],inactive
same,Potency,[2],inactive
same,Potency,[3],inactive
same,Potency,[5],26.6 µM (active)
same,Potency,[6],inactive
same,Potency,[9],inactive
same,Potency,[10],inactive
CCCOC(=O)c1c(Cl)c(Cl)c(Cl)c(Cl)c1C(=O)OCCC,Potency,[12],inactive
same,Potency,[2],inactive
same,Potency,[3],inactive
same,Potency,[4],inactive
same,Potency,[5],inactive
same,Potency,[6],inactive
same,Potency,[7],inactive
same,Potency,[8],inactive
same,Potency,[9],inactive
same,Potency,[11],inactive
same,Potency,[13],inactive
same,Potency,[14],inactive
Nc1ccc(N=Nc2ccc(N)cc2)cc1,Potency,[12],inactive
same,Potency,[2],inactive
same,Potency,[3],inactive
same,Potency,[4],0.863 µM (active)
same,Potency,[5],27.3 µM (active)
same,Potency,[6],4.48 µM (active)
same,Potency,[10],inactive
O=C(CCS)OCC(COC(=O)CCS)(COC(=O)CCS)COC(=O)CCS,Potency,[12],inactive
same,Potency,[5],inactive
same,Potency,[6],inactive
same,Potency,[7],inactive
same,Potency,[8],inactive
same,Potency,[9],inactive
same,Potency,[10],inactive
same,Potency,[11],inactive
CCC(=O)OCc1ccc(OC)cc1,Potency,[1],inactive
same,Potency,[2],inactive
same,Potency,[3],inactive
same,Potency,[5],inactive
same,Potency,[6],inactive
same,Potency,[7],inactive
same,Potency,[11],inactive
CCN(Cc1cccc(S(=O)(=O)O)c1)c1ccc(C(=C2C=CC(=[N+](CC)Cc3cccc(S(=O)(=O)O)c3)C=C2)c2ccccc2S(=O)(=O)[O-])cc1,Potency,[1],inactive
same,Potency,[2],15.4 µM (active)
same,Potency,[3],13.7 µM (active)
same,Potency,[5],30.7 µM (active)
same,Potency,[6],20.1 µM (active)
same,Potency,[7],34.5 µM (active)
same,Potency,[8],34.5 µM (active)
same,Potency,[9],15.4 µM (active)
same,Potency,[10],inactive
same,Potency,[11],27.4 µM (active)
same,Potency,[13],8.67 µM (active)
same,Potency,[14],inactive
Cc1ccc(Nc2c(F)cccc2Cl)c(CC(=O)O)c1,Potency,[12],inactive
same,Potency,[2],inactive
same,Potency,[5],inactive
same,Potency,[6],inactive
same,Potency,[7],inactive
same,Potency,[8],inactive
same,Potency,[9],inactive
same,Potency,[10],inactive
same,Potency,[11],inactive
same,Potency,[13],inactive
same,Potency,[14],inactive
Cc1cc([N+](=O)[O-])ccc1N,Potency,[1],inactive
same,Potency,[2],inactive
same,Potency,[3],inactive
same,Potency,[4],inactive
same,Potency,[5],33.9 µM (active)
same,Potency,[9],inactive
same,Potency,[10],inactive
C[C@@H]1[C@H](O)[C@@H](C)/C=C/C=C\C=C\C=C\C=C\C=C\C=C\[C@H](O[C@@H]2O[C@H](C)[C@@H](O)[C@H](N)[C@@H]2O)C[C@@H]2O[C@](O)(C[C@@H](O)C[C@@H](O)[C@H](O)CC[C@@H](O)C[C@@H](O)CC(=O)O[C@H]1C)C[C@H](O)[C@H]2C(=O)O (stereo in doubt),Potency,[12],inactive
same,Potency,[2],inactive
same,Potency,[3],inactive
same,Potency,[5],61.1 µM (active)
same,Potency,[7],inactive
same,Potency,[9],inactive
same,Potency,[11],inactive
